Records with an inconclusive call do not appear. Values without a mark were called inactive. Calls follow the shape of the dose curve; as a rule, active = well fitted curve in either direction with a large enough effect (not every such curve was filed as active); inconclusive = small, poorly fitted or top-dose-only effect, or another doubt; inactive = flat fitted curve, though single readings scatter.
% is scaled to controls: 0 for no effect and ±100 for the full control effect.

A short description of the assay: NFAT Signaling Pathway (AID 444).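 Also: carbachol stimulus at about its EC50 of 1 µM final.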 Conditions: Jurkat NFAT-bla M1, carbachol, beta-lactamase ratio, 5 h; at 7.69 µM (top of the series) unless noted. The gist of the method:
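Jurkat cells carrying an NFAT-driven β-lactamase reporter and co-transfected muscarinic M1 receptor were treated with compound plus carbachol (1 uM final, an EC50 level) for 5 h at 37 °C. CCF4 loading followed for 1 h at RT; 460/530 nm ratio gave %activity.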
Turning to `Clc1ccccc1-c1nccc(-n2ccnc2)n1`, the activity change, negative = inhibition was -0.584%.
Turning to `Cc1cccc(CNc2ccnc(-c3ccoc3)n2)c1`, the activity change, negative = inhibition was 0.371%.
With `c1nc(NC2CCNCC2)c2cc(-c3ccc4c(c3)OCO4)ccc2n1` the figure was 15.7%; with `O=c1c(-c2ccccc2)nc2cnc(Oc3ccccc3)nc2n1Cc1cccs1`, -0.0107%.
Under `COc1ccc(-n2c(=O)c(-c3cn(C)c4ccccc34)nc3cnc(OC)nc32)cc1` stands -7.96%; under `CN(C)c1ncc2ncc(=O)n(CCC#N)c2n1`, 3.55%.
With `COc1ccccc1CNc1ncncc1-c1ccoc1` the figure was -22.1%; with `COc1ncc2ncc(=O)n(Cc3cccs3)c2n1`, -2.85%; with `FC(F)(F)c1ccccc1-c1cc(N2CCNCC2)ncn1`, 5.38%.
With `CC(=O)NCCNc1nc(-c2ccccc2C(F)(F)F)nc2ccccc12`, the activity change, negative = inhibition is 4.42%.
Turning to `COc1ccccc1CNc1ccnc(-c2ccoc2)n1`, the activity change, negative = inhibition is -21%.
With `Cc1ccccc1-c1cncnc1Nc1ccc(F)cc1` the figure was 3.46%; with `CN(Cc1ccco1)c1cc(-c2ccccc2Cl)ncn1`, -22.4%; with `COc1ccc(-n2c(=O)cnc3cnc(Oc4ccccc4)nc32)cc1`, 2.58%.
Take `COc1ncc2nc(-c3cccc(C#N)c3)c(=O)n(CCC#N)c2n1`: the activity change, negative = inhibition is -6.7%.
With `CN(Cc1ccco1)c1ncnc2ccc(-c3cccc(C#N)c3)cc12`, the activity change, negative = inhibition was 19.8%.
Under `c1ccc(CNc2ccnc(-c3ccoc3)n2)cc1` stands 4.39%.
